VACV mCherry inh – qHTS for Stage-Specific Inhibitors of Vaccinia Orthopoxvirus: mCherry Reporter Primary qHTS; Vaccinia virus mCherry reporter infection, fluorescence; Potency, µM (series often up to 36.5 µM), for inactives: at the top dose activity change, negative = inhibition, most hits filed as inhibitors; actives 0.63% (n = 310,000); AID 720579, 2013; calls by dose curve; tested in A549 cells; also: % is scaled to controls: 0 for no effect and ±100 for the full control effect; nearly all actives have a fitted effect of over 35% in size
Vaccinia Venus – qHTS for Stage-Specific Inhibitors of Vaccinia Orthopoxvirus: Venus Reporter Primary qHTS. Vaccinia virus Venus reporter expression, fluorescence. Potency, µM (top dose mostly 36.5 µM), without a hit: at the top dose activity change, negative = inhibition, usual class: inhibitors. actives 0.46% (n = 330,000); calls by dose curve; tested in A549 cells; also: % is scaled to controls: 0 for no effect and ±100 for the full control effect; nearly all actives have a fitted effect of over 30% in size
NS1 inh – qHTS Assay for Inhibitors of Influenza NS1 Protein Function; AID 2326, 2010; actives 0.4% (n = 270,000); Potency, µM (titrated, usually from 46.1 µM), inactives show top-dose activity, positive = more growth; calls by dose curve; also: actives are rising curves; nearly all actives have a fitted effect of over 50% in size
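A cell-based growth assay was used: compounds that relieve NS1-induced slow growth of budding yeast raise OD600. Assay medium was yeast nitrogen base with ammonium sulphate and -URA supplement, pH 6.0, with 2% galactose.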
Pf growth 48h – Primary qHTS for delayed death inhibitors of the malarial parasite plastid, 48 hour incubation; P. falciparum luciferase growth in erythrocytes, 48 h; actives 5.9% (n = 310,000); AID 504832, 2011; Potency, µM (highest dose often 28.7 µM), for the others: at the top dose activity change, negative = inhibition, usual class: inhibitors; also: % is scaled to controls: 0 for no effect and ±100 for the full control effect
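Compounds are pin-transferred into medium, infected erythrocytes (2% hematocrit, 0.1% parasitemia final) are added, and plates sit one parasite generation at 37 C in 5% CO2. Detection reagent is then added and luminescence measured.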
HCV inh – qHTS Assay for Inhibitors of Hepatitis C Virus (HCV) | Huh7.5.1 HCVcc-Cre infection, luciferase reporter, 44 h | Potency, µM (doses to about 41.8 µM), inactives show at the top dose activity change, negative = inhibition, actives largely listed as inhibitors | actives 3.4% (n = 340,000) | AID 651820, 2012; also: % is scaled to controls: 0 for no effect and ±100 for the full control effect
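Whole-lifecycle infectious HCVcc-Cre system; cells 1,000/well, compound then virus (~0.5 moi) added 4 h after plating, 44 h culture. Luciferase read 15 sec following 15 min substrate incubation, room temp.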
Pf growth 96h – Primary qHTS for delayed death inhibitors of the malarial parasite plastid, 96 hour incubation; Potency, µM (titrated, usually from 28.7 µM), for the others: at the highest dose activity change, negative = inhibition, usual class: inhibitors; P. falciparum luciferase reporter growth, 96 h; AID 504834, 2011; actives 6.9% (n = 320,000); also: % is scaled to controls: 0 for no effect and ±100 for the full control effect
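Luminescence readout: decreased luciferase signal marks inhibited growth of reporter-expressing P. falciparum in infected red cells (2% hematocrit, 0.05% parasitemia final), exposed to compound two generations (96 h, 37 C, 5% CO2).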
Starred values were filed as active, the others as inactive; i = inactive; u = inconclusive; x = no result shown; [ ] = dose if it differs, or a comment. Shown are actives, neighbours in structure and some others; about 11% of the full set was active somewhere. Unless noted, calls follow the shape of the dose curve; as a rule, active = well fitted inhibition curve with a large enough effect; inconclusive = small, poorly fitted or top-dose-only effect, or another doubt; inactive = no such curve, though single readings can be large or run the other way. Potency is read from the fitted curve at half-maximal effect.

SMILES	VACV mCherry inh	Vaccinia Venus	NS1 inh	Pf growth 48h	HCV inh	Pf growth 96h
COc1ccc(CCNS(=O)(=O)c2ccc(F)c(C(=O)Nc3ccc(Cl)cc3)c2)cc1OC	-28%	u	x	x	x	x
O=C1CCc2cc(S(=O)(=O)N3CCC(C(=O)NCCC4=CCCCC4)CC3)ccc2N1	-13%	-9%	-5%	x	-8%	0.83µM*
Cc1cccc(C)c1NC(=O)COC(=O)c1ccc2c(c1)OCO2	x	x	x	2%	13%	16%
O=C1c2cccc3cccc(c23)C(=O)N1c1ccccc1Cl	x	x	-5%	151%	0%	10%
O=[N+]([O-])c1ccc(N2CC2)c([N+](=O)[O-])c1	u	17%	x	x	-23%	x
Cc1cc(C)n(C(=O)c2ccc(NC(=O)C3COc4ccccc4O3)cc2)n1 (configuration not stated)	x	-21%	-94%	30%	3%	8.3µM*
COC(=O)c1oc2ccccc2c1-n1cccc1	-8%	-17%	-3%	x	0%	-23%
COc1ccc(C(=O)NC2CCN(S(=O)(=O)c3ccccc3F)CC2)cc1	x	x	-2%	10µM*	-14%	-13%
CC1CC(C)CN(C(=O)CSC2=Nc3ccccc3C3=NC(Cc4c[nH]c5ccccc45)C(=O)N23)C1 (configuration not stated)	x	x	24%	x	-25%	5.2µM*
CCn1c(=O)n(CC)c2cc([N+](=O)[O-])c(N3CCNCC3)cc21	-17%	-17%	x	-18%	u	5.9µM*
Cc1ccccc1CN1CCc2nc(Nc3ccc4c(c3)OCCO4)ncc2C1	-29%	-18%	x	x	x	x
COc1ccccc1NC(=S)N(CCCN1CCOCC1)Cc1cn(C)c2ccccc12	-12%	-23%	10%	u	u	43%
CC(=O)N1c2ccc(S(=O)(=O)NCC3CCC(C(=O)N(C)Cc4ccccc4)CC3)cc2CC1C (configuration not stated)	i	-20%	-5%	13µM*	u	u
CCN(CC)CC1CN(N=Cc2ccc([N+](=O)[O-])o2)C(=O)O1 (configuration not stated)	u	16µM*	x	x	u	x
O=[N+]([O-])c1ccc(NCCc2ccccc2)c(Br)c1	-2%	-16%	-6%	x	u	4%
O=C(c1ccc(-n2cncn2)c([N+](=O)[O-])c1)N1CCN(S(=O)(=O)c2ccccc2Br)CC1	-7%	-21%	x	-1%	10%	-9%
Cc1nn(C(C)C(=O)NC2CCCCC2)c(=O)c2nn(-c3ccccc3)c(C)c12 (configuration not stated)	x	x	4%	-3%	-11%	12µM*
O=C1c2ccccc2C(=O)N1Cc1cccnc1	i	-7%	4%	20%	19%	173%
CCOC(=O)c1c(NC(=O)C(NCCN(C)C)c2ccccc2)sc2c1CCCC2 (configuration not stated)	u	-22%	13%	9.3µM*	0.89µM*	u
COc1cc(Cn2ccnc2)c(OC)cc1Cn1ccnc1	i	-3%	2%	9.3µM*	24%	u
COc1ccc(C(=O)NC2CCCCC2)cc1S(=O)(=O)N1CCOCC1	-4%	-5%	-8%	-14%	15%	u
Cc1nc(CCl)cc(=O)[nH]1	-25%	-27%	x	5.2µM*	6%	u
COc1cccc(-c2cc(C(F)(F)F)n3ncc(C(=O)O)c3n2)c1	x	-3%	6%	15%	0%	14%
Cc1c2cnn(-c3ccccc3)c(=O)c2c(C)n1CCCC(=O)N1CCN(C2CCCCC2)CC1	-22%	-4%	-1%	u	u	u
S=C(NCc1ccncc1)Nc1ccc(Cl)c(Cl)c1	-26%	-12%	-15%	u	u	u
SMILES	VACV mCherry inh	Vaccinia Venus	NS1 inh	Pf growth 48h	HCV inh	Pf growth 96h
COc1ccc(-c2nn(-c3ccccc3)cc2/C=C(\C#N)S(=O)(=O)c2ccccc2)cc1OC	-13%	-10%	0%	17%	4%	38%
CN1CCN(CC(=O)Nc2c(C(=O)c3ccccc3)oc3ccccc23)CC1	13%	-23%	5%	u	11µM*	-68%
COc1c(C)cc(C(=O)C2CCCN(Cc3ccc(Oc4ncccn4)cc3)C2)cc1C (configuration not stated)	x	x	-3%	u	u	-29%
Cc1ccccc1-c1nc(CN2CCCC2c2ccc(F)cc2)c(C)o1 (configuration not stated)	-1%	1%	5%	10µM*	4%	17%
COc1ccc(CNC(=O)CN(c2ccc(C(C)C)cc2)S(=O)(=O)c2c(C)noc2C)cc1	x	x	12%	-14%	10µM*	u
COc1ccc2sc(-c3ccc(SC)cc3)c(C#CC(C)(C)O)c2c1	u	u	x	0%	2.8µM*	u
COc1cc2ccccc2cc1C(=O)Nc1ccc(Cc2ccncc2)cc1	x	x	-101%	x	10µM*	4.1µM*
COc1ccc(CP(=O)(c2ccccc2)c2ccccc2)cc1	-11%	-4%	-53%	u	10%	u
CCCCNC(=O)CSc1cc(=O)n(C)c2ccccc12	-7%	2%	4%	11%	-18%	0.21µM*
CCOC(CNCc1cc(C)c2[nH]c3ccccc3c2c1C)OCC	u	u	x	x	1.8µM*	x
CNC(=O)c1nc(C)c(C2(C)CC(c3ccccc3)=NO2)s1 (configuration not stated)	-7%	-11%	-5%	19%	12%	40%
CC(C)Nc1oc(Cc2cccc3ccccc23)nc1C#N	-23%	-7%	-91%	-16%	u	3%
Cc1cccc(Nc2nnc(-c3ccc(C)c(S(=O)(=O)N4CCOCC4)c3)c3ccccc23)c1	-11%	-22%	x	x	x	x
COCCN1CC(O)=C(c2nc3ccccc3c(=O)[nH]2)C1=N	x	-16%	-34%	u	14%	-66%
COC(=O)C1Cc2ccccc2CN1S(=O)(=O)c1ccc(F)cc1 (configuration not stated)	i	-14%	-6%	-8%	12%	1.3µM*
CCOC(=O)N1CCN(C(=O)c2ccc3c(=O)n(-c4ccc(F)cc4)c(=S)[nH]c3c2)CC1	x	x	4%	x	-10%	u
CCOc1ccc(N(CC(=O)NC2CCC(C)CC2)S(=O)(=O)c2c(C)noc2C)cc1 (configuration not stated)	x	x	9%	u	0%	u
Cc1cc(=O)oc2cc(OCC(=O)N3CCN(c4ccccc4)CC3)ccc12	x	x	x	u	-19%	u

Screens deposited in PubChem by National Center for Advancing Translational Sciences (NCATS).
